Hits are enriched below; roughly 8.1% of the tested compounds scored in any of these assays.
ELG1 repair inh = blocks ELG1-dependent DNA repair in HEK293T cells; HEK293T ELG1-luciferase reporter, luminescence, 16 h; DNA damage induced by 5-fluorouridine; Potency, µM (highest dose often 46.1 µM), without a hit: at the top dose activity change, negative = inhibition, usual class: inhibitors; hit rate 2.3% among 330,000; note: % is set by controls: 0 for no effect and ±100 for the full control effect; nearly all actives have a fitted effect of over 55% in size
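DMSO vehicle served as the neutral condition. Each well held 2,000 cells given 5-fluorouridine plus compound; after 16 hr at 37 °C/5% CO2, ONE-Glo was added and luciferase measured 30 min later.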
KB-3-1 tox = kills parental KB-3-1 adenocarcinoma cells; AID 1347075; KB-3-1 viability, CellTiter-Glo ATP luminescence, 72 h; Potency, µM (doses to about 46.1 µM), hits mostly cytotoxic; hit rate 1.4% among 400,000; note: % is set by controls: 0 for no effect and ±100 for the full control effect; nearly all actives have a fitted effect of over 60% in size
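Screening of KB-3-1 cells (DMEM, 10% FBS, phenol-red free) ran from lowest to highest compound concentration; after 72 h at 37 °C viability was read luminescently and curves fitted.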
KB-V1 MDR tox = kills drug-selected multidrug resistant KB-V1 cells. KB-V1 MDR cells viability, CellTiter-Glo, 72 h. Potency, µM (doses to about 46.1 µM), usual class: cytotoxic. hit rate 3.4% among 400,000. AID 1347076; note: % is set by controls: 0 for no effect and ±100 for the full control effect; nearly all actives have a fitted effect of over 60% in size
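Drug-selected KB-V1 cells, grown in DMEM lacking phenol red with 10% FBS, receive compound titrations; after three days at 37 degrees C, surviving cell ATP is quantified by CellTiter-Glo luminescence and responses normalized and curve-fitted.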
SW480 rerep = inducers of DNA re-replication in SW480 colon cancer cells; SW480 DNA re-replication, Hoechst DNA content imaging, 48 h; Potency, µM (titrated, usually from 46.1 µM), for the others: at the highest dose re-replication activation, hits mostly activators; hit rate 1.8% among 340,000; note: % of control where 0% means no effect; nearly all actives have a fitted effect of over 55% in size
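Readout is total intensity of Hoechst-stained nuclei, excited at 405 nm and collected at 500-530 nm. Compound treatment lasted 48 hr at 37 C in 5% CO2 before staining.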
MCF10A rereplic = induces DNA re-replication in MCF 10a normal breast cells. MCF 10A DNA re-replication, Hoechst nuclear intensity, 48 h. Potency, µM (titrated, usually from 46.1 µM), for inactives: at the top dose activity, positive = re-replication, hits mostly activators. hit rate 2.9% among 350,000. AID 624296; note: % of control where 0% means no effect; nearly all actives have a fitted effect of over 50% in size
* = called active by the depositor; i = inactive; ? = inconclusive; · = not tested or not shown; [ ] = another dose, or the depositor's remark. Calls come from the whole dose curve; as a rule, active = well fitted curve in the direction sought with a large enough effect; inconclusive = small, poorly fitted or top-dose-only effect, or another doubt; inactive = no such curve, though single readings can be large; an effect the other way counts as inactive or inconclusive. Potency is the fitted concentration of half-maximal effect.

SMILES	ELG1 repair inh	KB-3-1 tox	KB-V1 MDR tox	SW480 rerep	MCF10A rereplic
Cn1c(=O)c2[nH]c(CCC3CCCC3)nc2n(C)c1=O	·	i	23µM*	-2%	-2%
S=C(NCC1CC1)N/N=C/c1ccccc1Cl	-5%	i	i	-20%	-9%
C=C(C)CN(CC)C(=O)c1ccc(OC2CCN(S(=O)(=O)N(C)C)CC2)cc1	?	i	i	-17%	16%
Cn1ncc2c(N3CCC(Cc4ccccc4)CC3)ncnc21	?	?	4.6µM*	3%	-10%
Oc1ccc(Cc2ccccc2)c2cccnc12	·	23µM*	i	?	?
COc1ccc(-c2cc(-c3ccccc3)nc(N)n2)c(O)c1	·	?	21µM*	3%	14%
O=C(Cn1cnc2c(oc3ccccc32)c1=O)Nc1ccc(F)cc1F	·	i	i	·	·
Cc1cc(C(=O)O)ccc1-c1ccc(/C=C2\NC(=O)N(Cc3ccc(F)cc3)C2=O)o1	-13%	i	i	9.2µM*	3.7µM*
Cc1cc(C)cc(OCC(=O)Nc2cccc(-c3nc4ncccc4o3)c2)c1	12µM*	i	?	-1%	4%
Cc1nn(CC(=O)N2c3ccccc3NC(=O)C2(C)C)c(C)c1[N+](=O)[O-]	8%	i	i	22%	?
c1ccc(-c2cc3c(N4CCOCC4)ncnc3s2)cc1	?	i	?	?	13µM*
CCn1c(C(=O)N2CCC(C(=O)NCCCSC3CCCCC3)CC2)cc2sccc21	21µM*	?	i	-3%	-7%
COc1ccc([C@H]2C[C@@H](n3cc(C4CC4)nn3)[C@H](O)CN2CC2CCCCC2)cc1	·	16µM*	?	·	·
Cn1c(=O)n(-c2ccc(C(C)(C)C#N)cc2)c2c3cc(-c4cnc5ccccc5c4)ccc3ncc21	·	?	i	·	·
CCn1c(-c2cc(-c3ccc(OC(C)C)cc3)nc3ccccc23)n[nH]c1=S	?	i	i	8%	17%
Cc1ccc(C)c(NCC(=O)c2ccc(Cl)cc2)c1	8%	i	i	?	23µM*
O=C(C[n+]1ccc2ccccc2c1)c1ccc(NC(=O)c2ccccc2)cc1	?	21µM*	i	-4%	2%
Cn1c(NCCCN2CCOCC2)nc2c1c(=O)n(Cc1ccc(Cl)cc1)c(=O)n2C	-12%	i	18µM*	-1%	19%
Cc1ccc(C)c(N2CCN(C(=S)Nc3ccc4nc(N5CCN(C)CC5)cc(C)c4c3)CC2)c1	?	?	i	-14%	?
COc1ccc(-n2c(C)cc(C(=O)COC(=O)c3ccc(O)cc3O)c2C)cc1	?	?	?	-3%	?
CCOc1cccc(C2C=C(c3ccc4c(c3)OCO4)NC(c3ccc(F)cc3)N2)c1O (configuration not stated)	·	i	i	·	·
Cc1cccc(OCCSc2nncn2C)c1	?	i	i	-1%	0%
O=S1(=O)CCN(C2CC2)CC1	·	i	i	·	·
COc1ccc(NC(=O)CSc2nnc(-c3ccccc3C)n2C)cc1	?	i	15µM*	-2%	8%
COc1ccc(CNC(=O)[C@H](Cc2ccccc2)NC(=O)C2CCNCC2)cc1	?	i	i	-2%	18%
SMILES	ELG1 repair inh	KB-3-1 tox	KB-V1 MDR tox	SW480 rerep	MCF10A rereplic
Clc1ccc(-c2csc3ncnc(N4CCc5ccccc5C4)c23)cc1	0%	i	16µM*	-9%	?
Cc1cccnc1NC(=O)CCC(=O)c1cccs1	6%	i	i	-18%	6%
CCOc1ccc(C(=O)c2cn(CC(=O)Nc3ccc(OC)cc3)c3cc4c(cc3c2=O)OCO4)cc1	·	i	i	·	·
Cn1cc(S(=O)(=O)NCc2ccc(Cl)cc2)c(=O)n(C)c1=O	13%	i	i	28%	12%
O=C1N[C@@H](c2ccccc2)COC(=O)[C@@H](Cc2ccc(F)cc2)CC/C=C/C[C@H]1CC(=O)N(CCO)Cc1ccccc1	15µM*	i	i	?	?
COc1ccccc1-c1nc(-c2ccc(C)nc2OC)no1	?	i	i	-3%	1%
C=CCn1c(SCC(=O)Nc2cccnc2Cl)nnc1-c1ccc(Cl)cc1	?	i	5.2µM*	-1%	1%
COc1ccccc1N1CCN(S(=O)(=O)c2c(C)sc3ncn(CC(=O)Nc4ccc(C(F)(F)F)cc4)c(=O)c23)CC1	·	i	i	·	·
CCOc1ccc(N2C(=O)CC(Sc3nc(CC(C)C)ccc3C#N)C2=O)cc1 (configuration not stated)	2%	i	i	5.8µM*	?
O=C(/C=C/c1ccccc1)CC(O)(c1ccccc1)C(F)(F)F (configuration not stated)	?	i	23µM*	?	0%
Cc1c(C(=O)N/N=C/c2ccc(N(C)C)cc2)[nH]c2ccc(Cl)cc12	4%	5.8µM*	5.8µM*	?	15%
Cc1ccc(-c2cn3c(n2)sc2cc(C(=O)NCCCN4CCCCCC4)ccc23)cc1	·	i	i	·	·
COc1ccccc1N1CCN(C(=S)Nc2cccc(C)c2)CC1	11%	?	?	?	16µM*
O=C(CCCn1c(=S)[nH]c2cc3c(cc2c1=O)OCO3)N1CCN(c2ccc(F)cc2)CC1	16µM*	i	i	-1%	1%
NC(=O)c1ccsc1NC(=O)c1ccc(S(=O)(=O)N2CCCc3ccccc32)cc1	21µM*	23µM*	?	?	?
Cc1ccc(S(=O)(=O)N2CCOC2CNC(=O)C(=O)NCc2ccc(Cl)cc2)cc1 (configuration not stated)	23µM*	?	?	?	3%
O=C(c1[nH]c(C(F)(F)F)nc1-c1ccccc1)N1CCCN(Cc2ccc(F)cc2)CC1	·	i	i	·	·
CC(=O)c1sc(N/N=C\c2c(O)ccc3ccccc23)nc1C	·	?	i	3.3µM*	?
C=CCn1c(SCC(=O)NC2CCCCC2)nnc1-c1ccc(OC)cc1	6%	i	4.1µM*	-8%	-38%
CC(=O)Nc1cccc(-c2ccnc3c2CC(C)(C(=O)NCc2cccc(Cl)c2)O3)c1 (configuration not stated)	·	15µM*	?	·	·
Cc1cc(C(=O)N/N=C/c2ccc(-c3cccc(Cl)c3Cl)o2)n[nH]1	?	i	i	9%	?
O=S(=O)(NC1CC1)c1ccc(S(=O)(=O)N2CCCC(c3nc(-c4cccnc4)no3)C2)cc1 (configuration not stated)	?	i	8.2µM*	5%	19%
C[C@H](NC(=O)OC(C)(C)C)[C@@H](O)c1ccco1	·	i	i	·	·
CN1CCN(S(=O)(=O)c2cccc(C(=O)Nc3nc(-c4ccccc4)cs3)c2)CC1	?	?	3.3µM*	5%	?
O=C(Oc1ccc(=O)[nH]n1)c1ccccc1	·	i	i	·	·
Cc1ccc(S(=O)(=O)NCc2ccncc2)cc1	?	?	i	?	?

Bioassay records as filed in PubChem.
